In PubChem BioAssay (NCATS):
Inconclusive results are not listed. Unless noted, the call rests on the fitted dose curve; in most records, active means well fitted curve in either direction with a large enough effect (not every such curve was filed as active); inconclusive means small, poorly fitted or top-dose-only effect, or another doubt; inactive means flat fitted curve, though single readings scatter.

What was measured:
[1] = AP1 Signaling Pathway (AID 357); settings: ME-180 AP-1-bla reporter, EGF-induced, beta-lactamase ratio, 5 h; at 17.2 µM (top of the series) unless noted;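 further: ME-180 reporter cells stimulated with EGF at its EC50 level; on the % scale 0 is the no-effect control and ±100 the full control effect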
Method in brief: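 Read-out was the 460nm/530nm emission ratio (excitation 405nm) after CCF4 loading for 2.5 hours at room temperature. Cells carried an AP-1-driven beta-lactamase reporter, were stimulated with EC50 EGF plus compound for 5 hours, and AC50 values came from titrations.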

[2] = Stat Signaling Pathway (AID 446); settings: ME-180 SIE beta-lactamase reporter, IL-6 stimulated, 5 h; at 17.2 µM (top of the series) unless noted;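 further: ME-180 cervical cancer cells given 40 pM IL-6 alongside compound; SIE-controlled beta-lactamase reporter measured as 460/530 nm FRET emission ratio; on the % scale 0 is the no-effect control and ±100 the full control effect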
Method in brief: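 Screening format detects activators and inhibitors alike: ME-180 SIE-bla cells stimulated at 40 pM IL-6 for 5 hrs with compound, then dual-emission beta-lactamase read at 405 nm excitation.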

[3] = biological target: Glucocorticoid receptor (Homo sapiens) (UniProt P04150); assay: GR-GFP Redistribution (AID 450;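 active means compounds whose dose series gives a full or clear partial fitted curve of increased nuclear translocation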; further: potency means the concentration at half of the fitted maximal effect)
Chain of Glucocorticoid receptor (Homo sapiens) (P04150 whole entry, looked up): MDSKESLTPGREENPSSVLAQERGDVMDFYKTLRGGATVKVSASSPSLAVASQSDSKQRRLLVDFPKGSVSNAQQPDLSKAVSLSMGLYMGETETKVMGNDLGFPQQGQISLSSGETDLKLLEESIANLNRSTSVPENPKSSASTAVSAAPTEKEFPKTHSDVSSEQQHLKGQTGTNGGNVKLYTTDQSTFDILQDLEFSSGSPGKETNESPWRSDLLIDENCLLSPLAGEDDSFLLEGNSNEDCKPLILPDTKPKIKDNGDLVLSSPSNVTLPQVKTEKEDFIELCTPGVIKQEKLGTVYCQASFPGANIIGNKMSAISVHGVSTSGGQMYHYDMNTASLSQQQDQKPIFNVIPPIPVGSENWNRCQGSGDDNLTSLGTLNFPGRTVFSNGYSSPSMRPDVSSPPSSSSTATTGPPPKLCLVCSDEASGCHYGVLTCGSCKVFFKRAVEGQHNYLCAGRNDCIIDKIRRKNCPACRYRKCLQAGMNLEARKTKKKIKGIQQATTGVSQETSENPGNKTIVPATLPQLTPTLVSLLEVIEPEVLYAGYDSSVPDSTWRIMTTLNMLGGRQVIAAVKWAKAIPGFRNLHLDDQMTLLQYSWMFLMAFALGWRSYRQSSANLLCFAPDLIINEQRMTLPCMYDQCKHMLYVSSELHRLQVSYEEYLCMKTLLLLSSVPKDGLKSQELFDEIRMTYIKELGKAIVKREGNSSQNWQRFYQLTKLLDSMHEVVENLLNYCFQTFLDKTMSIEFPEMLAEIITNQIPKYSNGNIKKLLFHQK

CCSc1nc2sc3c(c2c2nnc(SCC(=O)NCc4ccco4)n12)CCCC3
inactive: activity change, negative = inhibition [1] -11.8% | activity, negative = inhibition [2] -18.7% | Potency [3] > 20.6 µM

CC(C)Cc1nc(N2CCN(C(=O)Cc3ccccc3)CC2)c(C#N)c2c1COC(C)(C)C2
inactive: activity change, negative = inhibition [1] -5.38% | activity, negative = inhibition [2] -23.7% | Potency [3] > 20.6 µM

CCN(CC)CCCn1c(C)cc2c(c1=O)C(c1ccc(OC)c(OC)c1OC)C(C#N)=C(N)O2 (configuration not stated)
inactive: activity change, negative = inhibition [1] 6.36% | activity, negative = inhibition [2] 10.3% | Potency [3] > 20.6 µM

CC(NC(=O)OC(C)(C)C)C(=O)Oc1ccc2ccc(=O)oc2c1 (configuration not stated)
inactive: activity change, negative = inhibition [1] 24.1% | activity, negative = inhibition [2] 10.7% | Potency [3] > 20.6 µM

COC(=O)NCC12CC3CC(C1)CC(CNC(=O)OC)(C3)C2
inactive: activity change, negative = inhibition [1] 3.64% | activity, negative = inhibition [2] -1.03% | Potency [3] > 20.6 µM

Cc1ccc(-n2c(=O)c3c4c(sc3n3c(C)nnc23)COC(C(C)C)C4)cc1 (configuration not stated)
inactive: activity change, negative = inhibition [1] -7.34% | activity, negative = inhibition [2] -0.5% | Potency [3] > 20.6 µM

CCCCCCn1c(SCCN2CCOCC2)nc2c1c(=O)[nH]c(=O)n2C
inactive: activity change, negative = inhibition [1] -17.8% | activity, negative = inhibition [2] -0.329% | Potency [3] > 20.6 µM

CCCCNC1=C(Br)C(=O)CC(C)(C)C1
inactive: activity change, negative = inhibition [1] 4.07% | activity, negative = inhibition [2] -6.99% | Potency [3] > 20.6 µM

Cn1c(OCc2cccnc2)nc2c1c(=O)n(Cc1ccc(Br)cc1)c(=O)n2C
inactive: activity change, negative = inhibition [1] -26.8% | activity, negative = inhibition [2] -27.6% | Potency [3] > 20.6 µM

COC(=O)CN(c1nc(C)c(Cl)c(OC)n1)S(=O)(=O)c1ccc(C)cc1
inactive: activity change, negative = inhibition [1] 6.71% | activity, negative = inhibition [2] 3.43% | Potency [3] > 20.6 µM

COC(=O)CSc1nc(-c2cccs2)ccc1C#N
inactive: activity change, negative = inhibition [1] -2.59% | activity, negative = inhibition [2] -2.18% | Potency [3] > 20.6 µM

c1ccc(C2Nc3ccccc3-c3nc4ccccc4n32)nc1 (configuration not stated)
inactive: activity change, negative = inhibition [1] -3.28% | activity, negative = inhibition [2] -0.281% | Potency [3] > 20.6 µM

Cc1ccc2cc(CN(C(=O)c3ccco3)c3ccccc3C)c(=O)[nH]c2c1
inactive: activity change, negative = inhibition [1] -25.5% | activity, negative = inhibition [2] -12.8% | Potency [3] > 20.6 µM

COc1ccc(/C=C/C2=NC(=C\N(C)C)/C(=O)O2)cc1
inactive: activity change, negative = inhibition [1] -4.1% | activity, negative = inhibition [2] -0.663% | Potency [3] > 20.6 µM

CCOc1nc(SCCOc2ccc(C)cc2)nc(N(C)C)n1
inactive: activity change, negative = inhibition [1] -8.15% | activity, negative = inhibition [2] -4.82% | Potency [3] > 20.6 µM

CCCCNC(=O)c1c(N)n(/N=C/c2cccnc2)c2nc3ccccc3nc12
inactive: activity change, negative = inhibition [1] -12% | activity, negative = inhibition [2] 16.8% | Potency [3] > 20.6 µM

CCN(CC)C(=O)CSc1nc2ccccc2c(=O)n1CC1CCCCC1
inactive: activity change, negative = inhibition [1] -21.3% | activity, negative = inhibition [2] -17.5% | Potency [3] > 20.6 µM

CCCn1c(SCC#N)nc2c(c1=O)C1(CCCC1)Cc1ccccc1-2
inactive: activity change, negative = inhibition [1] 13.8% | activity, negative = inhibition [2] 2.26% | Potency [3] > 20.6 µM

COc1ccc(N/C=C(\C#N)c2nc3ccccc3n2C)c(OC)c1
inactive: activity change, negative = inhibition [1] -21.3% | activity, negative = inhibition [2] -22% | Potency [3] > 20.6 µM

Cc1ccc(S(=O)(=O)/C(C#N)=C/c2c(N3CCN(C)CC3)nc3c(C)cccn3c2=O)cc1
inactive: activity change, negative = inhibition [1] 9.07% | activity, negative = inhibition [2] -7.22% | Potency [3] > 20.6 µM

COC(=O)c1sc2nc(N3CCCCC3)c3c(c2c1N)CC(C)(C)N(C)C3
inactive: activity change, negative = inhibition [1] 21% | activity, negative = inhibition [2] 9.93% | Potency [3] > 20.6 µM

C(=N\n1cnnc1)/c1ccccn1
inactive: activity change, negative = inhibition [1] 1.5% | activity, negative = inhibition [2] 7.02% | Potency [3] > 20.6 µM

CC1CN(C2CCN(C(=O)c3ccccc3Cl)CC2)CC(C)O1 (configuration not stated)
inactive: activity change, negative = inhibition [1] 6.4% | activity, negative = inhibition [2] 1.52% | Potency [3] > 20.6 µM

CC1(C)C2CCC1(C)C(NC(=O)CCN1CCCCC1)C2 (configuration not stated)
inactive: activity change, negative = inhibition [1] 6.22% | activity, negative = inhibition [2] 8.36% | Potency [3] > 20.6 µM

CCOC(=O)c1[nH]c2cc(OC)c(OC)cc2c1NC(=O)C(C)N1CCN(Cc2ccccc2)CC1 (configuration not stated)
inactive: activity change, negative = inhibition [1] -21.5% | activity, negative = inhibition [2] -4.92% | Potency [3] > 20.6 µM

CCOC(=O)c1c2c(c(=S)n(-c3ccccc3)c1N)CCC2
inactive: activity change, negative = inhibition [1] -21.8% | activity, negative = inhibition [2] -15.9% | Potency [3] > 20.6 µM

CC(C)OC(=O)c1nn2c(C(F)(F)F)cc(-c3ccc(Br)o3)nc2c1Br
inactive: activity change, negative = inhibition [1] -6.76% | activity, negative = inhibition [2] 8.51% | Potency [3] > 20.6 µM

C=CCNc1nc(N2CCCCC2)c(C#N)c2c1CN(Cc1ccccc1)CC2
inactive: activity change, negative = inhibition [1] 1.37% | activity, negative = inhibition [2] -3.92% | Potency [3] > 20.6 µM

CCn1cc(C(=O)NCCCN(C)C)c(=O)c2cc(F)c(N3CCN(C)CC3)cc21
inactive: activity change, negative = inhibition [1] -0.851% | activity, negative = inhibition [2] 3.71% | Potency [3] > 20.6 µM
